Source: PubChem (National Center for Advancing Translational Sciences (NCATS))
SMN2 splice enh: qHTS Assay for Enhancers of SMN2 Splice Variant Expression; Potency, µM (highest dose often 46.1 µM), for the others: top-dose activity change, positive = activation, usual class: activators; HEK293 SMN2-luciferase splicing reporter, luminescence, 30-36 h; actives 2.8% (n = 210,000); note: % of control where 0% means no effect; nearly all actives have a fitted effect of over 55% in size
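qHTS luciferase splicing reporter: luminescence rises when SMN2 exon 7 is included in transfected HEK293 cells. Compound exposure lasted 30-36 h at 37C, with 4.5 mM final sodium butyrate as control, followed by a ONE-Glo read.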
NPC1 promoter act: qHTS Assay for NPC1 Promoter Activators; Huh7 NPC1 promoter luciferase reporter, 24 h; Potency, µM (series often up to 9.22 µM), inactives show at the highest dose activation, most hits filed as activators; actives 2.4% (n = 320,000); AID 485313, 2010; note: % of control where 0% means no effect; nearly all actives have a fitted effect of over 60% in size
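In 1536-well qHTS, Huh7 cells harboring an NPC1 promoter–luciferase construct received compound for 24 h; activation was quantified by luminescence following luciferase reagent addition.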
FLuc counter: qHTS profiling assay for firefly luciferase inhibitor/activator using purifed enzyme and Km concentrations of substrates (counterscreen for miR-21 project); AID 588342, 2011; Luciferin 4-monooxygenase (Photinus pyralis), P08659; Potency, µM (doses to about 57.5 µM), for the others: top-dose activity change, negative = inhibition, usual class: inhibitors; actives 6.9% (n = 360,000); purified FLuc, Km substrates, luminescence inhibition;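 note: plate controls were vehicle for no effect and reference inhibitor for full effect; nearly all actives have a fitted effect of over 55% in size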
Target sequence (P08659 whole entry, looked up): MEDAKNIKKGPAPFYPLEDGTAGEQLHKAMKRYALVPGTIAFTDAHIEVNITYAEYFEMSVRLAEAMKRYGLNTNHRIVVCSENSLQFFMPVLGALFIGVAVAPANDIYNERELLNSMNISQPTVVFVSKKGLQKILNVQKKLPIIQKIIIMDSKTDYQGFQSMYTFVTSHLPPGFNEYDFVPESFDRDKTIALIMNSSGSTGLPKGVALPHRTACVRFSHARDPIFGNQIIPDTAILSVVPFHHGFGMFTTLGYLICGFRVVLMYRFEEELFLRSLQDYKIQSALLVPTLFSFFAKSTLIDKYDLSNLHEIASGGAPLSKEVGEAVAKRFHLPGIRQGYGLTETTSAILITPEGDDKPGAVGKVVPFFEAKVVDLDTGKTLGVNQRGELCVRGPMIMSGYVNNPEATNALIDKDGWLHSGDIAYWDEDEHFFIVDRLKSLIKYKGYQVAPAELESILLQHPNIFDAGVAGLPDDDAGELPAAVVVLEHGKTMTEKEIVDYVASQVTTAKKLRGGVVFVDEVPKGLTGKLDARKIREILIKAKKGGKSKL
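Purified P. pyralis luciferase (10nM final) with 10uM D-luciferin and 10uM ATP (Km levels) in 50mM Tris acetate pH 7.5, 10mM Mg acetate, 0.01% Tween-20, 0.05% BSA; qHTS 6-point titration, ~60 µM downward; luminescence read.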
Rab9 promoter act: qHTS Assay for Rab9 Promoter Activators; Huh7 Rab9 promoter-luciferase reporter, luminescence, 24 h; Potency, µM (top dose mostly 9.22 µM), without a hit: top-dose activation, negative = inhibition, hits mostly activators; actives 2.8% (n = 320,000); AID 485297, 2010; note: % of control where 0% means no effect; nearly all actives have a fitted effect of over 60% in size
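Luminescence read-out: Huh7 cells stably expressing Rab9-luciferase, treated 24 h with compound at 37 °C, then lysed with luciferase reagent for 10 min at ambient before reading.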
ELG1 genotoxic: qHTS screen for small molecules that induce genotoxicity in human embryonic kidney (HEK293T) cells expressing luciferase-tagged ELG1; HEK293T ELG1-luciferase reporter, luminescence, 16 h; Potency, µM (highest dose often 46 µM), without a hit: at the top dose activity change, positive = activation, usual class: activators; actives 1.3% (n = 330,000); AID 504466, 2011; note: % of control where 0% means no effect; nearly all actives have a fitted effect of over 60% in size
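Genotoxicity was scored as increased ELG1-luciferase reporter signal, measured by ONE-Glo luminescence (30 min, room temperature). Compound or vehicle exposure of the HEK293T reporter cells lasted 16 hr at 37°C.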
Numbers without * were called inactive; ? = inconclusive; nt = no result shown; [ ] = dose if it differs, or a comment. Only some compounds are listed: those with a hit (about 7.5% of all), similar ones and a draw of the others. Calls come from the whole dose curve; as a rule, active = well fitted curve in the direction sought with a large enough effect; inconclusive = small, poorly fitted or top-dose-only effect, or another doubt; inactive = no such curve, though single readings can be large; an effect the other way counts as inactive or inconclusive. Potency is the fitted concentration of half-maximal effect.

SMILES	SMN2 splice enh	NPC1 promoter act	FLuc counter	Rab9 promoter act	ELG1 genotoxic
CC(C)c1nc(-c2ccc([N+](=O)[O-])cc2)cs1	13%	11%	17µM*	20%	8%
O=C(c1ccccc1)n1nc(-c2ccc(Cl)cc2)nc1NCc1ccco1	?	nt	2%	nt	nt
O=C(NCc1ccccn1)C(=O)Nc1ccccc1	18µM*	?	?	?	?
Cc1ccc(C(=O)OCCc2c(C)[nH]n(-c3ccccc3)c2=O)cc1	-22%	-4%	13µM*	2%	0%
Cc1ccc(C(=O)Nc2nc(=O)n(C(=O)CC(C)C)s2)cc1	9%	-1%	?	2%	0%
Cc1ccnc(NC(=O)c2ccc(Br)s2)c1	nt	1.1µM*	2.7µM*	1.6µM*	?
COc1ccc(CCNC(=O)C2CCCN2S(=O)(=O)c2ccc(F)cc2)cc1OC (centres undefined)	-4%	-3%	1%	-2%	-3%
O=C(O)c1ccc(Sc2nnc(-c3cccc(Br)c3)o2)c([N+](=O)[O-])c1	-5%	6%	?	0%	-10%
O=C(O)c1cccc(N/N=C/c2sc(N3CCOCC3)nc2-c2ccccc2)c1	17%[1.84 µM]	4µM*	1.2µM*	2.8µM*	15µM*
Cc1ccc(S(=O)(=O)/N=C(/NNC(=O)c2cccc(Cl)c2)c2ccccc2)cc1	nt	?	15µM*	?	16µM*
Cc1cccc(N(C)C(=O)c2cc3c(=O)oc4ccc(C)cc4c3s2)c1	1%	nt	-9%	nt	nt
CC(=O)N/N=C(/C)c1ccc(NC(=O)c2csc(C)c2C)cc1	nt	2.8µM*	11µM*	1.4µM*	12µM*
O=C(Nc1cccc2ccccc12)c1cn(-c2ccccc2)nc1-c1cccs1	-1%	4%	?	-4%	1%
O=C(COc1ccccc1F)Nc1c(C(=O)Nc2cccc(F)c2)oc2ccccc12	6%	nt	6%	nt	nt
CCOc1ccc(-n2nnnc2-c2nc3ccccc3s2)cc1	-55%	?	2.1µM*	2.5µM*	18µM*
Cc1ccccc1/C=N\NC(=O)c1csnn1	12%	18%	?	19%	19%
CN1CCN(c2ccc(-c3ccnn3C(=O)Nc3ccccc3)cc2)CC1	10µM*	?	17µM*	3.5µM*	?
Cc1cc(/C=C(\C#N)C(=O)Nc2ccccc2)c(C)n1-c1ccc(C(=O)O)cc1	nt	3%	-5%	0%	-4%
Cc1ccc(N2NC(=O)/C(=C\c3cc4c(cc3[N+](=O)[O-])OCO4)C2=O)cc1C	-23%	-1%	?	-7%	?
Cc1ccc(NCc2ccccc2)cc1	2%	-1%	?	-3%	-4%
CCOc1ccc(C(=O)NCC(=O)OCc2c(F)cccc2Cl)cc1	-1%	0%	?	-1%	0%
COc1ccc2c(c1)[nH]c1c(=O)n(CCC3=CCCCC3)cnc12	22%	3%	-1%	2%	4%
CCC1Oc2ccccc2N(CC(=O)NCCN2C(C)CCCC2C)C1=O (centres undefined)	10µM*	-1%	0%	-1%	-1%
Cc1noc(NS(=O)(=O)c2ccc(NC(=O)c3cc(-c4ccccc4Cl)nc4ccccc34)cc2)c1C	6%	-1%	-29%	-2%	2%
COc1cc(SC)ccc1C(=O)NCCOc1ccc(Cl)cc1	-11%	0%	-16%	1%	-2%
SMILES	SMN2 splice enh	NPC1 promoter act	FLuc counter	Rab9 promoter act	ELG1 genotoxic
Cc1ccc(C(=O)Nc2cccc(C(=O)N3CCN(C)CC3)c2)cc1	11µM*	3.2µM*	9.5µM*	4.5µM*	?
CCC(C)NC(=O)Cn1c(COc2ccc(Cl)cc2Cl)nc2ccccc21 (centres undefined)	22µM*	24%	6µM*	?	?
O=C(N/N=C/c1ccncc1)c1cccc(NC(=O)c2ccc(Cl)cc2)c1	-18%	-2%	-7%	-3%	2%
COCc1nc2sc3c(c2c(=O)[nH]1)CCCC3	12%	-2%	?	-3%	9%
CC(=O)c1ccc(S(=O)(=O)N2CCN(C(=O)c3ccc(N)c([N+](=O)[O-])c3)CC2)cc1	nt	-1%	1%	3%	0%
C=CCN1C(=O)/C(=C/c2ccc(OC)cc2)S/C1=N/c1nccs1	-7%	-3%	1%	-3%	18%
